G9a block – qHTS Assay for Inhibitors of Histone Lysine Methyltransferase G9a. Histone-lysine N-methyltransferase EHMT2 (Homo sapiens), Q96KQ7. 8.8% of 350,000 active. G9a H3K9 monomethylation, AlphaScreen, 2 h. Potency, µM (series often up to 102 µM), without a hit: at the highest dose activity, negative = inhibition, usual class: inhibitors; further: on the % scale 0 is the no-effect control and ±100 the full control effect; nearly all actives have a fitted effect of over 75% in size
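G9a (20 nM) was preincubated 15 min with compound, then reacted 2 h at room temperature with 500 nM biotin-H3K9 peptide and 20 µM SAM. Monomethyl-H3K9 detected by AlphaScreen using anti-H3K9me1 antibody.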
Sfp inh – qHTS Assay for Inhibitors of Bacillus subtilis Sfp phosphopantetheinyl transferase (PPTase); AID 1490, 2009; Biochemical Sfp PPTase activity, qHTS; 3.5% of 310,000 active; 4'-phosphopantetheinyl transferase ffp (Bacillus subtilis), Q9F4F7; Potency, µM, for the others: largest response in the series, negative = inhibition, usual class: inhibitors;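 further: the enzyme is Sfp with the accession as filed and its product quenches rhodamine fluorescence; 0% = enzyme reaction without inhibitor and -100% = no enzyme wells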
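After 15 min at room temperature with compound, 15 nM Sfp received 5 uM rhodamine-CoA plus 12.5 uM BHQ-2-ybbR (50 mM Hepes pH 7.6, 10 mM MgCl2). Rate came from the fluorescence difference over 30 min, ex 525/em 598 nm.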
HP1b binding inh – HTS for Inhibitors of HP1-beta Chromodomain Interactions with Methylated Histone Tails; AlphaScreen HP1-beta / biotin-H3K9me3 peptide binding; Potency, µM (highest dose often 114 µM), without a hit: at the highest dose activity change, negative = inhibition, actives largely listed as inhibitors; 0.56% of 390,000 active; further: nearly all actives have a fitted effect of over 70% in size
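HP1-beta protein (50 nM final) preincubated 30 min at room temperature with biotinylated H3(1-18)K9me3 peptide (50 nM) in PBS pH 7.4, 0.01% Tween-20, then compound added for 30 min. AlphaScreen streptavidin donor/nickel chelate acceptor beads (10 ug/mL final), 30 min dark, luminescence read.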
JMJD2A Tudor – qHTS Assay for Inhibitors of JMJD2A-Tudor Domain; AlphaScreen JMJD2A-Tudor / H3K4me3 peptide binding; 4.4% of 390,000 active; Potency, µM (top dose mostly 114 µM), for the others: at the highest dose activity change, negative = inhibition, usual class: inhibitors; further: on the % scale 0 is the no-effect control and ±100 the full control effect; nearly all actives have a fitted effect of over 50% in size
BAZ2B block – qHTS Assay for Inhibitors of BAZ2B; Bromodomain adjacent to zinc finger domain protein 2B (Homo sapiens), Q9UIF8; AlphaScreen BAZ2B-H3K14Ac peptide displacement; Potency, µM (series often up to 114 µM), for inactives: top-dose activity change, negative = inhibition, usual class: inhibitors; 4.4% of 360,000 active; further: on the % scale 0 is the no-effect control and ±100 the full control effect; nearly all actives have a fitted effect of over 60% in size
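Inhibition is scored as reduced AlphaScreen emission. The BAZ2B/b-H3(5-23)K14Ac complex (50 nM each) in PBS pH 7.4, 0.01% Tween-20 meets compound (up to 110 uM) for 30 min at RT before bead addition.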
PLK1 PBD block – qHTS for Inhibitors of PLK1-PDB (polo-like kinase 1 - polo-box domain): Primary Screen | Serine/threonine-protein kinase PLK1 (Homo sapiens), P53350 | Plk1 PBD binding of FITC phosphopeptide, fluorescence polarization | Potency, µM, inactives show max response, negative = inhibition, most hits filed as inhibitors | 2.8% of 360,000 active; further: series mostly up to about 57 µM; on the % scale 0 is the no-effect control and ±100 the full control effect; nearly all actives have a fitted effect of over 65% in size
Target sequence (P53350 whole entry, looked up, the tested form may be a part): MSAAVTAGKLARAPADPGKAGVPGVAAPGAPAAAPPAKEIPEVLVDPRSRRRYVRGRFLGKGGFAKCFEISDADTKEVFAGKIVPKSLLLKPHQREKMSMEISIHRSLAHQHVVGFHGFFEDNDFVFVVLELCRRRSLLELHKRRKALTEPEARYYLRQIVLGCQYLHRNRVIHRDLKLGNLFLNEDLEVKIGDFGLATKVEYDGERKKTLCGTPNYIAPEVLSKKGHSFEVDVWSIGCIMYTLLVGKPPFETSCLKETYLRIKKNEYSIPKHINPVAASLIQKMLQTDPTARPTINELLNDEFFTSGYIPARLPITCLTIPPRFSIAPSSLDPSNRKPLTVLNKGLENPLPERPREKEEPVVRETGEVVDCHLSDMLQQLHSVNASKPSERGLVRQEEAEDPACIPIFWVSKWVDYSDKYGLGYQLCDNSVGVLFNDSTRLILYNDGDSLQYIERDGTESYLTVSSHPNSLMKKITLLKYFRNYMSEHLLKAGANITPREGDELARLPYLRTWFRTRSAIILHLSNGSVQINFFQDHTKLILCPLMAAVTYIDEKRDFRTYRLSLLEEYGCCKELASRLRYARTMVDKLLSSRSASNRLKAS
Active calls of the source: *; u = inconclusive; x = not tested or not shown; ! = not confirmed by another sample; [ ] = dose if it differs, or a comment. A selection: hits, their analogues and other compounds. The true share with any hit is near 12%. The call rests on the fitted dose curve; in most records, active means well fitted curve in the direction sought with a large enough effect; inconclusive means small, poorly fitted or top-dose-only effect, or another doubt; inactive means no such curve, though single readings can be large; an effect the other way counts as inactive or inconclusive. Potency means the concentration at half of the fitted maximal effect.

SMILES	G9a block	Sfp inh	HP1b binding inh	JMJD2A Tudor	BAZ2B block	PLK1 PBD block
Cc1cc2c(s1)c1cnn(Cc3ccc(F)c(Cl)c3)c(=O)c1n2C	x	x	x	-23%	x	x
CN(CC(=O)NC(=O)NCc1ccccc1)CC(=O)Nc1ccc(Cl)c(Cl)c1	u	x	33%	-10%	-1%	0%
CCCOc1ccc(C(=O)CCN2CCN(C(=O)OCC)CC2)cc1	10µM*	-26%	19%	-23%	-27%	15µM*
CCOC(=O)c1c(-c2ccc(F)cc2)csc1NC(=O)c1c(-c2ccccc2)noc1C	6%	4%	43%	1%	10%	7%
N=C(N)c1ccc(N=Nc2c(O)ccc3c2[nH]c2ccccc23)cc1	x	x	71µM*	56µM*	x	-8%
CCc1ccccc1N(CC(=O)N/N=C/c1ccc(OC(=O)OC)c(OC)c1)S(C)(=O)=O	-8%[59 µM]	5%	53%	-8%[11.4 µM]	-4%	24µM*
Cc1ccc(C=Nc2ccc(N(C)C)cc2)o1	1.3µM*	u	u	45µM*	x	-2%
CCN(CC(=O)Nc1c(F)cccc1F)C(=O)CCN1C(=O)C2CC=CCC2C1=O (stereo not given)	4%[0.501 µM]	x	-10%	-15%	2%	-1%
C=CCn1c(SCc2csc(-c3ccc(Cl)cc3)n2)nnc1-c1ccccc1OC	71µM*	-15%	27%	-21%	10%	-12%
CCc1ccc(-c2nn(-c3cc(Cl)ccc3[N+](=O)[O-])c(=O)c3ccccc23)cc1	u	2%	28%	-9%	-11%	-3%
CCCCN(C(=O)CSc1nncn1-c1ccccc1OC)c1c(N)n(Cc2ccccc2)c(=O)[nH]c1=O	56µM*	13%	24%	-21%	-3%	-1%
CCc1c(CN2CCN(c3ccc(F)cc3)CC2)csc1C	u	x	25%	-34%	-27%	x
Cc1noc(C)c1-c1nc(N(C)C)c2ccccc2n1	3%[0.501 µM]	-23%	x	x	x	x
COC(=O)c1[nH]c(C)c(/C(O)=C2\C(=O)C(=O)N(CCN3CCOCC3)C2c2ccccc2OC)c1C (stereo not given)	50µM*	-1%	18%	50µM*	-3%	-5%
CN(C)c1ccc(NC(=O)CN2CCN(c3ccc(F)cc3)CC2)cc1	u	24%	5%	-18%	-27%	-12%
CN1CCN(C(=O)C(=O)Nc2c3c(nn2-c2ccc(F)cc2)CSC3)CC1	4%[59 µM]	x	43%	3%	-3%	x
O=C(Nc1ccc(F)cc1)N1CCN(c2ncccn2)CC1	4%	15%	26%	-4%	9%	-17%
O=C1C(c2[nH]c3ccc(S(=O)(=O)O)cc3c2O)=Nc2ccc(S(=O)(=O)O)cc21	18µM*	22µM*	x	x	x	x
COc1cccc(OC)c1C(=O)Nc1ccc(N2CCN(S(C)(=O)=O)CC2)cc1	u	-13%	42%	0%	-2%	0%
Cc1cccc(CS(=O)(=O)c2ncc(Cl)c(C(=O)Nc3nnc(C(C)C)s3)n2)c1	u	-29%	31%[57 µM]	u	u	u
Nc1nnc(-c2ccco2)s1	2%[2.33 µM]	5µM*	38%	-4%	17%	-8%
Cc1cccc(-c2nnc(-c3ccc4ccccc4c3)o2)c1	x	x	63%[57 µM]	97%	x	3%
O=C(CSc1ncn[nH]1)N1N=C2/C(=C\c3ccco3)CCCC2C1c1ccco1 (stereo not given)	x	x	-7%	-32%	x	-5%
Cc1occc1-c1nnc(SCC(=O)c2c[nH]c3ccccc23)n1C	40µM*	50µM*	-26%	56µM*	-22%	24µM*
CSCCC(N)C(=O)O (stereo not given)	19%[59 µM]	-8%	x	x	x	x
SMILES	G9a block	Sfp inh	HP1b binding inh	JMJD2A Tudor	BAZ2B block	PLK1 PBD block
N=c1c2c(-c3ccccc3)c(-c3ccccc3)n(Cc3ccccc3)c2ncn1CCCn1ccnc1	u	u	-10%	u	50µM*	22%
O=C1c2cccc(Cl)c2C(=O)c2c1cccc2N1CCCC1	x	x	22µM*	u	x	-23%
Cc1ccc(-n2c(O)c(C=Nc3ccc4c(c3)OCO4)c3ccccc3c2=O)cc1C	-25%[59 µM]	35µM*	37%	-7%	-5%	-6%
COc1ccc(/C=C/C(=O)NCC(=O)N=Nc2c(O)[nH]c3ccc([N+](=O)[O-])cc23)cc1	u	4%	3%	u	79µM*	-15%
COc1ccc(OC)c(C(=O)NC2CC(C)(C)Cc3c2cnn3-c2ccccc2)c1 (stereo not given)	-6%	-12%	23%	-32%	71µM*	-16%
CCN1CCN(C(c2cccc(F)c2)c2c(O)cc(C)n(Cc3ccco3)c2=O)CC1 (stereo not given)	u	x	18%[57 µM]	-35%	-14%	x
CN(C)CCN1C(=O)C2C(C(=O)Nc3cc(Cl)cc(Cl)c3)C3C=CC2(O3)C1C(=O)NC1CCCCC1 (stereo not given)	18%[12.7 µM]	7%	11%	-12%	5%	-2%
Cc1cccc(NC(=O)[C@H](Cc2ccccc2)NC(=O)[C@@H]2Cc3ccccc3CN2)c1	-8%[0.0925 µM]	-4%	25%	-29%	u	u
CSCC[C@H](NC(=O)N1CCn2c1nc1ccccc12)C(=O)NCc1ccc(C)cc1	32µM*	-7%	14%	-3%	u	9%
O=C1Nc2ccccc2/C1=C/C(=O)c1cccs1	u	45µM*	-25%	-27%[57.1 µM]	35µM*	17µM*
NS(=O)(=O)c1ccc(CCNC(=O)COC(=O)c2nc(Cl)ccc2Cl)cc1	18%[2.33 µM]	x	60%	1%	7%	-2%
NC/C=C\C(=O)O	13µM*!	11%	x	x	x	x
O=C(c1ccccc1)C1CCN(C(=O)C2CCC(=O)N(Cc3ccccc3F)C2)CC1 (stereo not given)	67%	8%	26%	-1%	0%	4%
COc1cccc(C=Nc2ccc3c(c2)CCC3)c1O	-9%	18%	-19%	u	u	u
O=C(CSc1nnc2c3ccccc3c3ccccc3c2n1)Nc1ccccc1F	x	-63%	-11%	-22%	56µM*	4%
CC1CN(C(=O)c2ccc(Br)c(S(=O)(=O)N3CCOCC3)c2)CC(C)O1 (stereo not given)	9%[12.7 µM]	x	38%	16%	-2%	7%
COc1cc(OC)c(C2NC(=O)CCC2[N+](=O)[O-])cc1OC (stereo not given)	3%	10%	39%	-1%	-7%	1%

Bioassay records from PubChem BioAssay.
